Screens as filed in PubChem.
RORgamma inh – qHTS for inhibitors of ROR gamma transcriptional activity; hit rate 5.4% among 310,000; Potency, µM (highest dose often 53.6 µM), for inactives: at the top dose activity change, negative = inhibition, actives largely listed as inhibitors; Drosophila S2 Gal4-RORgamma UAS-luciferase reporter, 20 h; Nuclear receptor ROR-gamma (Mus musculus), P51450; further: potency means the concentration at half of the fitted maximal effect; nearly all actives have a fitted effect of over 60% in size
Target sequence (P51450 whole entry, looked up, the tested form may be a part): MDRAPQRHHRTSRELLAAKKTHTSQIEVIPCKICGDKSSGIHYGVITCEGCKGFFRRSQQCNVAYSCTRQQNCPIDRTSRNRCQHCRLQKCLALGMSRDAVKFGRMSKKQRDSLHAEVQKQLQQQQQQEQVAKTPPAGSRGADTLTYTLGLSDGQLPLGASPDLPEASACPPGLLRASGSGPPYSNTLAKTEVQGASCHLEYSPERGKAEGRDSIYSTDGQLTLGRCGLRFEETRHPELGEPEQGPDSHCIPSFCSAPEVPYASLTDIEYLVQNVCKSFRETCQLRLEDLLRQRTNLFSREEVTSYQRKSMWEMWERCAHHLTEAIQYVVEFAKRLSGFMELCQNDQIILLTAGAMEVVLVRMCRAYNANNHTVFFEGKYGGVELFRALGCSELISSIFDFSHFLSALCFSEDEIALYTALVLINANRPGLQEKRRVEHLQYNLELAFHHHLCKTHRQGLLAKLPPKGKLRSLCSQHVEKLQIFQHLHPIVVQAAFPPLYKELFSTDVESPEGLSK
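Drosophila Schneider cells stably carrying a metallothionein-driven Gal4 DBD–ROR gamma fusion and a UAS-Photinus luciferase reporter were exposed to compound for 1 hr, then induced with copper sulfate (700 uM final) for 20 hr at ambient temperature before luminescence reading.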
ELG1 DNA repair – qHTS screen for small molecules that inhibit ELG1-dependent DNA repair in human embryonic kidney (HEK293T) cells expressing luciferase-tagged ELG1. HEK293T ELG1-luciferase reporter, luminescence, 16 h; DNA damage induced by 5-fluorouridine. hit rate 2.3% among 330,000. Potency, µM (titrated, usually from 46.1 µM), for the others: top-dose activity change, negative = inhibition, hits mostly inhibitors; further: potency means the concentration at half of the fitted maximal effect; nearly all actives have a fitted effect of over 55% in size
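Cells (2,000 per well) received 5-fluorouridine plus test compound or DMSO and were incubated 16 hr at 37 °C, 5% CO2. Luciferase activity was read by luminescence 30 min after ONE-Glo addition; signal suppression marked inhibition of damage-induced ELG1 function.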
FBPA coupling cs – qHTS Assay for Inhibitors of Fructose-1,6-bisphosphate Aldolase from Giardia Lamblia: Coupling assay counterscreen; activity change, negative = inhibition, % at 58.2 µM, hits read low; coupling enzyme system counterscreen, AmpLite Red fluorescence; AID 2472, 2010; hit rate 0.67% among 290,000; in the data active means activity change below about -30%
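Final compound at 57.5 uM, incubated 10 min at RT with coupling enzyme reagent (glyceraldehyde-3-phosphate), then 20 min with substrate and AmpLite Red detection. Fluorescence read at 525/598 nm; tests interference with the coupling assay, not aldolase inhibition.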
Gal4-VP16 FLuc – VP16 counterscreen qHTS for inhibitors of ROR gamma transcriptional activity | Drosophila S2 Gal4-VP16 UAS-luciferase, luminescence, 20 h | Potency, µM (titrated, usually from 53.6 µM), inactives show at the highest dose activity, negative = inhibition, actives largely listed as inhibitors | hit rate 3.5% among 310,000;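 further: Gal4-VP16 expression switched on by copper sulfate through the metallothionein promoter; potency means the concentration at half of the fitted maximal effect; nearly all actives have a fitted effect of over 50% in size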
TSHR antagonist – Antagonists of the Thyroid Stimulating Hormone Receptor: HTS campaign. Thyrotropin receptor (Homo sapiens), P16473. TSHR-expressing cells, TSH-stimulated cAMP HTRF, 2 h; active compounds read low. activity change, negative = inhibition, % at 11.5 µM. hit rate 0.2% among 330,000. AID 504810, 2011;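 active means activity change below a set negative limit, meaning inhibition stronger than a set level, cut at about -70% in these data; inconclusive means activity change between two set negative limits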
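Read-out is FRET at 665 nm (cryptate excitation 337 nm) from a cryptate-tagged anti-cAMP antibody, competed by cell cAMP against cAMP-d2. Compounds are tested on freshly harvested TSHR cells challenged with 4nM TSH (EC80) for 2 hours at 37 deg C.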
Numbers without * were called inactive; ? = inconclusive; . = not tested or not shown; ! = not confirmed by another sample; [ ] = another dose, or the depositor's remark. In the library only some 8% were active in any assay of this set; here they are far more common. Unless noted, the call rests on the fitted dose curve; in most records, active means well fitted curve in the direction sought with a large enough effect; inconclusive means small, poorly fitted or top-dose-only effect, or another doubt; inactive means no such curve, though single readings can be large; an effect the other way counts as inactive or inconclusive. On the % scale 0 is the no-effect control and ±100 the full control effect.

SMILES | RORgamma inh | ELG1 DNA repair | FBPA coupling cs | Gal4-VP16 FLuc | TSHR antagonist
CCOc1ccc(C2=Nn3c(CC)nnc3SC2)cc1 | . | ? | . | . | -1.4
COc1cccc(NC(=O)Nc2nc(-c3ccc(OC)c(OC)c3)cs2)c1 | ? | 4.11µM* | -2.5 | ? | -93.9*
Cc1oc(-c2cccc3ccccc23)nc1CN1CCC[C@H]1CO | 7.08µM* | 10.0% | 0.0 | ? | 4.5
COc1ccc(-n2nc(C(=O)NCC(=O)Nc3cccc(Cl)c3)c3ccccc3c2=O)cc1 | 0.0% | 13µM* | 0.5 | -7.5% | 28.4
Cc1oc2c(cc(NS(=O)(=O)c3ccc(F)cc3)c3ccccc32)c1C(=O)O | 20.0% | -7.8% | -31.0* | -1.3% | -7.6
CCc1oc2ccccc2c1C(=O)c1cc(I)c(O)c(I)c1 | 3.1%[10 µM] | . | . | -8.9% | .
O=C(N/N=C1\CCSc2ccc(F)cc21)c1cccnc1 | -8.7% | 13.6% | 0.8 | -22.2% | 13.4
CSCC[C@H](NC(=O)[C@@H](NC(=O)[C@H](CCC(=O)O)NC(=O)[C@H](CCSC)NC(=O)[C@H](CC(N)=O)NC(=O)[C@H](CCC(=O)O)NC(=O)[C@H](CC(N)=O)NC(=O)[C@H](CO)NC(=O)[C@H](C)N)[C@@H](C)O)C(=O)O | 3.1% | . | -3.4 | 0.7% | .
O=C(Nc1nc(-c2ccc(F)c(F)c2)cs1)Nc1ccc(F)cc1F | -1.9% | 20.3% | 0.6 | -2.4% | -6.0
CCCNC(=S)Nc1ccc(Cl)cc1Cl | 11.2µM* | ? | 0.1 | ? | -7.3
Cc1ccc(Nc2nc(-c3cccs3)cs2)nc1 | 11.2µM* | ? | 0.5 | 12.6µM* | -15.7
COCc1nnc(NC(=O)C2CC(=O)N(C3CCCC3)C2)s1 (stereo not given) | -18.3% | -2.4% | 1.5 | 5.1% | -1.0
O=C(N/N=C1/C[C@@H](O)[C@@H](O)[C@@H]2[C@@H]3C(=O)N(Cc4ccc5c(c4)OCO5)C(=O)[C@H]3CC[C@@H]12)OCc1ccccc1 | 11.0%[10 µM] | . | 1.4 | -11.1%[10 µM] | .
COc1ccc(CNC(=S)Nc2cc(C)ccc2C)cc1 | 7.94µM* | -0.6% | 0.9 | 7.08µM* | 0.6
C1=C(c2ccco2)N2CCN=C2S1 | -5.5% | 6.3% | 0.7 | -13.7% | 9.4
O=C(CSc1cccc2cccnc12)N/N=C/c1ccc(O)cc1 | 0.2% | -7.7% | -18.0 | 4.0% | -77.5*
COc1cccc(N2CCN(C(=O)c3ccc(CS(=O)c4ccc(C)cc4)o3)CC2)c1 (stereo not given) | -10.4% | 9.6% | . | -0.3% | 16.1
O=S1(=O)N=C(N/N=C/c2cccs2)c2ccccc21 | 0.891µM* | 3.6% | -2.7 | 0.501µM* | -19.6
Cn1cc(-c2nc3ccccc3[nH]2)c2ccccc21 | 0.5% | ? | -2.0 | -2.4% | -5.0
Cc1nc2cc(NC(=O)Nc3cccc4ccccc34)ccc2n1C | -13.9% | ? | 1.0 | -3.3% | -4.5
CCOC(=O)c1csc(Nc2nc3ccc(F)cc3s2)n1 | 7.94µM* | ? | 1.7 | ? | 7.2
C/C(Cl)=C/Cn1c(N2CCCC2)nc2c1c(=O)n(C)c(=O)n2C | 14.3% | ? | 1.4 | -6.0% | -12.5
Cc1ccc(/C=N/n2c(-c3ccco3)n[nH]c2=S)s1 | 8.91µM* | 2.6% | 3.2 | ? | -6.9
Cc1ccnc(Sc2ccc([N+](=O)[O-])cc2[N+](=O)[O-])n1 | 12.6µM* | ? | 0.2 | ? | 36.7
COc1ccc(CNC[C@H]2O[C@@H](n3cnc4c(N)ncnc43)[C@H](O)[C@@H]2O)cc1OC | . | 19.8% | . | . | -10.8
SMILES | RORgamma inh | ELG1 DNA repair | FBPA coupling cs | Gal4-VP16 FLuc | TSHR antagonist
CNc1ncnc2c1ncn2[C@H]1C[C@H](OP(=O)(O)O)[C@H](COP(=O)(O)O)O1 | 0.5% | . | 1.2 | 0.0% | .
CC1Sc2ccc(S(=O)(=O)N3CCC(C(=O)Nc4ccc(Cl)cc4)CC3)cc2NC1=O (stereo not given) | ? | 4.61µM* | . | ? | -38.5
CNC(=O)c1ccc(NC(=O)CC23CC4CC(CC(C4)C2)C3)cc1 | 25.3% | 9.2µM* | 2.2 | -13.2% | 9.0
O=C(NC1=NCCS1)c1cccc(OC(F)F)c1 | 11.2µM* | ? | 1.5 | -29.0% | 7.9
C/C(CC(=O)Nc1ccc(N(C)C)cc1)=N\NC(=O)c1ccc(F)cc1 | 1.78µM* | 9.9% | -1.3 | ? | -1.3
OCCC1CN(Cc2c(O)ccc3ccccc23)CCN1CCc1ccccc1 (stereo not given) | -10.8% | -6.8% | -37.6* | 5.1% | -14.1
CCCCn1c(NC(=S)Nc2ccccc2)nc2ccccc21 | 1µM* | ? | -1.1 | 1.41µM* | 13.6
Cc1ccccc1OCCn1c(C)nc2ccccc21 | 1.4%[1.91 µM] | -3.8% | -0.4 | 7.94µM* | -19.4
CC1CCN(c2ccc(NC(=S)NC(=O)c3ccc(-c4cccc([N+](=O)[O-])c4)o3)cc2)CC1 | 1.58µM* | ? | 1.4 | 7.08µM* | 3.1
Nc1nc(NCC2CCC(CNS(=O)(=O)c3cccc4ccccc34)CC2)nc2ccccc12 (stereo not given) | ? | . | 0.6 | ? | .
O=C1c2ccccc2S(=O)(=O)N1Cc1nnc(-c2ccccc2Br)o1 | ? | 18.3% | -0.9 | 13.7% | -15.1
CC1(C)Cc2c(cnn2-c2cccc(F)c2)C(NC(=O)Cn2cccn2)C1 (stereo not given) | 43.3% | 1.0% | . | 5.4% | -1.5
Cc1cc(C(=O)CSc2nc3ccccc3[nH]2)c(C)n1Cc1ccco1 | ? | ? | 0.1 | 15.8µM* | -48.3
CCCCCN(C(=O)CCC(=O)OCC(=O)c1c(C)cc(C)cc1C)c1c(N)n(CCCC)c(=O)[nH]c1=O | . | -16.6% | . | . | -13.0
Cc1cc(/C=C(\C#N)C(N)=O)c(C)n1-c1ccc(N2CCOCC2)c([N+](=O)[O-])c1 | 1.2% | 23.1µM* | 1.2 | -7.3% | -7.7
COc1ccc(C(N)=S)cc1 | 12.6µM* | 1.0% | 1.4 | ? | 2.4
CCOc1ccccc1NC(=O)c1ccccc1-c1nc(-c2ccccc2OC)no1 | 38.2% | 18.4µM* | 5.2 | 0.2% | -16.8
O=C(NNc1ncccc1Cl)c1c(Cl)cccc1Cl | 3.98µM* | -0.4% | 0.1 | 14.1µM* | -12.0
CCOc1cccc(-c2cc(-c3n[nH]c(=S)n3CC)c3ccccc3n2)c1 | 0.126µM* | -11.8% | -1.9 | ? | -8.5
CCc1ccc(N(C(=O)c2snc(C(N)=O)c2N)C(C(=O)NCC2CCCO2)c2ccco2)cc1 (stereo not given) | 19.0% | -10.4% | 2.0 | -5.6% | 8.5
